Values without a mark were called inactive. Calls of active or inactive are those of the source.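 Rule for the calls, unless noted: active = mean inhibition above 46.68%, the untreated control wells mean plus 3 SD; inactive = the rest.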

The target of one assay is Nuclear receptor coactivator 1 (Homo sapiens) (UniProt Q15788). Kind of assay: NCOA1 GAL4-fusion reporter inhibition – cell-based, luminescence, quadruplicate, confirmation (AID 588820).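 Note: 0% = DMSO wells and 100% = gossypol 36 µM treated wells.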 The note with it: HEK293 GAL4-SRC1 luciferase reporter, at 3.6 µM, stronger effect = higher value. (In general: Reporter assays use an easily measured gene product as a stand-in for the process of interest.)
Chain of Nuclear receptor coactivator 1 (Homo sapiens) (Q15788 whole entry, looked up, the tested form may be a part): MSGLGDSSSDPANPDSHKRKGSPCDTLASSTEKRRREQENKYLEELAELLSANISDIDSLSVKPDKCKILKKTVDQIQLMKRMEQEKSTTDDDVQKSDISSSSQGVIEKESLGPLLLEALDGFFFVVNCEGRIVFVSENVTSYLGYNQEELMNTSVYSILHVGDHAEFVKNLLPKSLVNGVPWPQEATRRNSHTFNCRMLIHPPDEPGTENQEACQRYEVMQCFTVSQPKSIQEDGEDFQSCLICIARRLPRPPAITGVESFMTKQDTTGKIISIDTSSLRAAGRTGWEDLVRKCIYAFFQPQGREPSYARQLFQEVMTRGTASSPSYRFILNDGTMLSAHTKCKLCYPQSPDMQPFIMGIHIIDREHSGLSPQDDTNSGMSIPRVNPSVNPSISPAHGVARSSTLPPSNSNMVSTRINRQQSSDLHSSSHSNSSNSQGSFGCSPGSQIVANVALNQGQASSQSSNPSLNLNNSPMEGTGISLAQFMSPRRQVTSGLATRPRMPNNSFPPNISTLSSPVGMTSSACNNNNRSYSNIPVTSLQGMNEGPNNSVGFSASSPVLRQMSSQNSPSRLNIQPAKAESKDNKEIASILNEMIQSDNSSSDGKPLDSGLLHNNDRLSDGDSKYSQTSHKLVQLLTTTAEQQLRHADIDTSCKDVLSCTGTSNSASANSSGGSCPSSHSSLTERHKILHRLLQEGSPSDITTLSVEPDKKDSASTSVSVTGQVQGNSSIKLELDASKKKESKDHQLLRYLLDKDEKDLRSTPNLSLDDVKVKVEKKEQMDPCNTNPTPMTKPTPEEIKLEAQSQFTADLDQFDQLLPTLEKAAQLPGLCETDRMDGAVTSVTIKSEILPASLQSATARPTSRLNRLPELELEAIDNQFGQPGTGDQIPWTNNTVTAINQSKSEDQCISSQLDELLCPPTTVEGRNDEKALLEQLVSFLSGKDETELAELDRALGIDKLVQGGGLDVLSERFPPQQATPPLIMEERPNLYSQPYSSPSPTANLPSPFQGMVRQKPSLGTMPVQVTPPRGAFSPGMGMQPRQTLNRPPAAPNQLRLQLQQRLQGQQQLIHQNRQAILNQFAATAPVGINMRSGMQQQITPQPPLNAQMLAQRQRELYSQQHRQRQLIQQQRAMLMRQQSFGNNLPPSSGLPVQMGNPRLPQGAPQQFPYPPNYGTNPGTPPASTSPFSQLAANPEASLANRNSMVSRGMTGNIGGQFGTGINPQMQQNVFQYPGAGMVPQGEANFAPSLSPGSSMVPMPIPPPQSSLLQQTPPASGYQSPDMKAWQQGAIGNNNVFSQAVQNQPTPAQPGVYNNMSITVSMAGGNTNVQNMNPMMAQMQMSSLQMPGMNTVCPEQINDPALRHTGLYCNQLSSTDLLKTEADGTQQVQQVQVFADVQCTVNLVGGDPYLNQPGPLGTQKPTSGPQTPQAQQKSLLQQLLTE
For the molecule `CC(=O)NC(c1cccs1)c1cc(F)c2cccnc2c1O` (stereo not given), the inhibition (commonly the change of the read-out against control, counted positive when it falls) is 14.3%.
On the same count and under the same terms, as for `COc1ccc(-n2cnc(N)c2C(=O)c2cccc([N+](=O)[O-])c2)cc1`, the figure is 38.1%.
Still for that read-out and setting: as for `O=C(COC(=O)C1CCN(c2ccc(C(F)(F)F)cn2)CC1)NCc1cccc(Cl)c1`, the figure is 1.02%; as for `Cc1sc(NC(=O)c2ccco2)c(C(c2cccnc2)N2CCC(C)CC2)c1C` (stereo not given), -5.49%; as for `CN(C(=O)c1cccc(NC(=O)Cc2ccc(NC(=O)C3CCCN(C(=O)CCc4ccccc4)C3)cc2)c1)C1CCCC1` (stereo not given), -3.52%.
Still for that read-out and setting: the figure for `O=C(NCc1cccc(C(F)(F)F)c1)c1csc([C@@H]2O[C@H](CO)[C@H](O)[C@H](O)[C@H]2O)n1` is -9.94%; for `CC(=O)N1CCc2c(sc(NC(=O)C3CCCN3S(=O)(=O)c3cccs3)c2C(N)=O)C1` (stereo not given) it is 4.87%; for `CC(=O)C1=C(C)NC2=C(C(=O)CC(C)(C)C2)C1C` (stereo not given) it is 28%.
`O=C(COC(=O)c1c(Cl)cccc1Cl)Nc1cc(Cl)ccc1Oc1ccccc1`: the inhibition was -14.1%.
Same read-out and setting: the figure for `CN1CCN(c2ccc(Cl)cc2NC(=O)CC2OC(=O)c3ccccc32)CC1` (stereo not given) is -37.2%; for `COCCN(C(=O)C1=COCCO1)c1c(N)n(Cc2ccccc2)c(=O)[nH]c1=O` it is -12.3%.
The same measure, in the same setting: the figure for `CC1=C(C(=O)Nc2ccccc2C(=O)NCc2ccccc2)SCCO1` is -7.53%; for `CSc1sc(C(=O)NC(=O)NCc2cccnc2)c(C)c1-c1ccon1` it is 3.32%; for `CCOC(=O)c1ccc2c(c1)n(CC)c(/C=C/N(C)c1ccccc1)[n+]2CC` it is 29.7%.
For the molecule `Cc1ccc(S(=O)(=O)N2CCN(C(=O)c3ccc(S(=O)(=O)N4CCCC4)cc3)CC2)cc1`, the inhibition was 1.07%.
Still for that read-out and setting: the figure for `O=C(c1ccc(Cl)c(Cl)c1)N1CCN(c2ccccn2)CC1` is -12.5%.
On the same count and under the same terms, as for `CN(C1CCCCC1)S(=O)(=O)c1ccc(NC(=O)C2CCCCC2)cc1`, the figure is -0.79%.
The same measure, in the same setting: as for `CCCc1cc(=O)oc2c(C)c(O[C@@H]3O[C@H](CO)[C@@H](O)[C@H](O)[C@H]3O)ccc12`, the figure is -6.26%; as for `COc1cc2cc[n+](Cc3ccc([N+](=O)[O-])cc3)cc2cc1OC`, -2.4%; as for `COc1ccc(N(Cc2cc3cc(OC)ccc3[nH]c2=O)S(=O)(=O)c2ccc(NC(C)=O)cc2)cc1`, -21.4%.
Consider `Nc1nc(N)c2c(ccc3nccc32)[nH]1`, for which the inhibition was -7.68%.
Same read-out and setting: the figure for `COc1cc(NC(=O)c2cc3cccc(OC)c3o2)cc(C(=O)Nc2cccc(C(F)(F)F)c2)c1` is -23.9%; for `COc1ccc(-c2ocnc2C(=O)NCc2nn(-c3ccccc3)nc2C)cc1` it is -0.81%; for `Cc1ccc(CNc2nc(-c3cccs3)nc3ccccc23)cc1` it is -2.3%.
Consider `Cc1c(C(=O)N2CCN(Cc3ccc4c(c3)OCO4)CC2)sc2ncnc(N3CCN(c4ccccc4F)CC3)c12`, for which the inhibition was -22.2%.
For the molecule `COc1ccc2cc3cc(C(=O)NCc4cccs4)oc3nc2c1`, the inhibition was 4.16%.
Still for that read-out and setting: the figure for `CCOC(=O)c1c(NC(=O)c2c(-c3ccccc3)noc2C)sc(C)c1-c1ccccc1` is 39.9%.
For the molecule `c1cc2c(cn1)cnc1cscc12`, the inhibition was 40.9%.
Still for that read-out and setting: the figure for `CC1CCCCN1c1ncnc2ccccc12` (stereo not given) is 18.5%.
Same read-out and setting: the figure for `CN1CCN(c2ccc(CNS(=O)(=O)c3ccc(F)cc3Cl)cc2)CC1` is -2.89%; for `CCOc1ccc(CCN2C(=S)N([C@@H](CC(C)C)CN3CCC[C@@H]3CN3C(=S)NC[C@@H]3CC(C)C)C[C@@H]2CC(C)C)cc1` it is 3.98%.
The same measure, in the same setting: as for `COc1ccc2cc3cc(C(=O)NCCc4ccc(OC)c(OC)c4)oc3nc2c1`, the figure is -32.9%; as for `O=C(Cc1cccs1)N(CC1CCCO1)C1(C(=O)NC2CCCCC2)CCCCC1` (stereo not given), 7.13%; as for `CC1CCc2c(sc3ncnc(N4CCOCC4)c23)C1` (stereo not given), 40%.
As for `COc1ccc(C(=O)Nc2ccnn2C2CCN(C3CCC3)CC2)cc1`, the inhibition was -28.9%.
For `COc1ccc(C(=O)N2CCN(c3ccc(NC(=O)c4cccs4)cc3)CC2)cc1`, the inhibition is 2.7%.
As for `CCN1CCN(c2ccc(S(=O)(=O)N3CCOCC3)cc2NC(=O)c2cc(Cl)nc3ccccc23)CC1`, the inhibition is -18.2%.
The same measure, in the same setting: the figure for `COc1ccc(NC(=O)/C(C#N)=C\c2cc(C)n(-c3ccc4c(c3)OCO4)c2C)cc1` is -34.8%.
For the molecule `CC(C)c1ccc2c(c1)C(N1CCN(C)CC1)Cc1cccnc1S2` (stereo not given), the inhibition was 6.3%.
Same read-out and setting: the figure for `NC(=O)c1ccc(N2CCN(S(=O)(=O)c3ccccc3)CC2)c([N+](=O)[O-])c1` is -20.8%.

Tested on in another assay: not listed separately
The assay can be described thus: repression of VP16-driven luciferase reporter – cell-based, luminescence, high throughput, counter-screen for SRC1 inhibitor project (AID 588824; in the data active = inhibition above about 25%). Conditions: cell-based VP16 transactivation luciferase luminescence; at 3.6 µM; stronger effect = higher value.
For the molecule `CC(=O)NC(c1cccs1)c1cc(F)c2cccnc2c1O` (stereo not given), the inhibition is 15.3%.
The same measure, in the same setting: as for `COc1ccc(-n2cnc(N)c2C(=O)c2cccc([N+](=O)[O-])c2)cc1`, the figure is 18.6%; as for `O=C(COC(=O)C1CCN(c2ccc(C(F)(F)F)cn2)CC1)NCc1cccc(Cl)c1`, -3.36%.
Same read-out and setting: the figure for `Cc1sc(NC(=O)c2ccco2)c(C(c2cccnc2)N2CCC(C)CC2)c1C` (stereo not given) is 26.1% (active).
Still for that read-out and setting: as for `CN(C(=O)c1cccc(NC(=O)Cc2ccc(NC(=O)C3CCCN(C(=O)CCc4ccccc4)C3)cc2)c1)C1CCCC1` (stereo not given), the figure is 19.6%.
Take `O=C(NCc1cccc(C(F)(F)F)c1)c1csc([C@@H]2O[C@H](CO)[C@H](O)[C@H](O)[C@H]2O)n1`: the inhibition is -4.13%.
On the same count and under the same terms, the figure for `CC(=O)N1CCc2c(sc(NC(=O)C3CCCN3S(=O)(=O)c3cccs3)c2C(N)=O)C1` (stereo not given) is -1.35%; for `CC(=O)C1=C(C)NC2=C(C(=O)CC(C)(C)C2)C1C` (stereo not given) it is 15.6%.
Same read-out and setting: as for `O=C(COC(=O)c1c(Cl)cccc1Cl)Nc1cc(Cl)ccc1Oc1ccccc1`, the figure is 4.43%; as for `CN1CCN(c2ccc(Cl)cc2NC(=O)CC2OC(=O)c3ccccc32)CC1` (stereo not given), -6.69%; as for `COCCN(C(=O)C1=COCCO1)c1c(N)n(Cc2ccccc2)c(=O)[nH]c1=O`, -15.5%.
Still for that read-out and setting: as for `CC1=C(C(=O)Nc2ccccc2C(=O)NCc2ccccc2)SCCO1`, the figure is -4.09%.
Turning to `CSc1sc(C(=O)NC(=O)NCc2cccnc2)c(C)c1-c1ccon1`, the inhibition is 1.48%.
Still for that read-out and setting: as for `CCOC(=O)c1ccc2c(c1)n(CC)c(/C=C/N(C)c1ccccc1)[n+]2CC`, the figure is 62.3% (active); as for `Cc1ccc(S(=O)(=O)N2CCN(C(=O)c3ccc(S(=O)(=O)N4CCCC4)cc3)CC2)cc1`, 9%; as for `O=C(c1ccc(Cl)c(Cl)c1)N1CCN(c2ccccn2)CC1`, 7.01%.
For the molecule `CN(C1CCCCC1)S(=O)(=O)c1ccc(NC(=O)C2CCCCC2)cc1`, the inhibition is 11%.
As to `CCCc1cc(=O)oc2c(C)c(O[C@@H]3O[C@H](CO)[C@@H](O)[C@H](O)[C@H]3O)ccc12`, the inhibition is -0.67%.
Still for that read-out and setting: the figure for `COc1cc2cc[n+](Cc3ccc([N+](=O)[O-])cc3)cc2cc1OC` is -3.17%; for `COc1ccc(N(Cc2cc3cc(OC)ccc3[nH]c2=O)S(=O)(=O)c2ccc(NC(C)=O)cc2)cc1` it is -1.84%.
On to `Nc1nc(N)c2c(ccc3nccc32)[nH]1`, for which the inhibition was 24.9%.
Still for that read-out and setting: the figure for `COc1cc(NC(=O)c2cc3cccc(OC)c3o2)cc(C(=O)Nc2cccc(C(F)(F)F)c2)c1` is 18.4%; for `COc1ccc(-c2ocnc2C(=O)NCc2nn(-c3ccccc3)nc2C)cc1` it is 15%.
Still for that read-out and setting: the figure for `Cc1ccc(CNc2nc(-c3cccs3)nc3ccccc23)cc1` is 14.8%; for `Cc1c(C(=O)N2CCN(Cc3ccc4c(c3)OCO4)CC2)sc2ncnc(N3CCN(c4ccccc4F)CC3)c12` it is 18.3%.
In the case of `COc1ccc2cc3cc(C(=O)NCc4cccs4)oc3nc2c1`, the inhibition was 39.4% (active).
Turning to `CCOC(=O)c1c(NC(=O)c2c(-c3ccccc3)noc2C)sc(C)c1-c1ccccc1`, the inhibition is 78.2% (active).
Still for that read-out and setting: as for `c1cc2c(cn1)cnc1cscc12`, the figure is 7.33%; as for `CC1CCCCN1c1ncnc2ccccc12` (stereo not given), 17.9%; as for `CN1CCN(c2ccc(CNS(=O)(=O)c3ccc(F)cc3Cl)cc2)CC1`, -5.39%.
On the same count and under the same terms, as for `CCOc1ccc(CCN2C(=S)N([C@@H](CC(C)C)CN3CCC[C@@H]3CN3C(=S)NC[C@@H]3CC(C)C)C[C@@H]2CC(C)C)cc1`, the figure is 5.15%; as for `COc1ccc2cc3cc(C(=O)NCCc4ccc(OC)c(OC)c4)oc3nc2c1`, 42.2% (active).
In the case of `O=C(Cc1cccs1)N(CC1CCCO1)C1(C(=O)NC2CCCCC2)CCCCC1` (stereo not given), the inhibition is 14.9%.
In the case of `CC1CCc2c(sc3ncnc(N4CCOCC4)c23)C1` (stereo not given), the inhibition was 26.6% (active).
The same measure, in the same setting: as for `COc1ccc(C(=O)Nc2ccnn2C2CCN(C3CCC3)CC2)cc1`, the figure is -0.43%.
Still for that read-out and setting: as for `COc1ccc(C(=O)N2CCN(c3ccc(NC(=O)c4cccs4)cc3)CC2)cc1`, the figure is -1.25%.
`CCN1CCN(c2ccc(S(=O)(=O)N3CCOCC3)cc2NC(=O)c2cc(Cl)nc3ccccc23)CC1`: the inhibition was 1.55%.
The same measure, in the same setting: as for `COc1ccc(NC(=O)/C(C#N)=C\c2cc(C)n(-c3ccc4c(c3)OCO4)c2C)cc1`, the figure is 30.7% (active).
`CC(C)c1ccc2c(c1)C(N1CCN(C)CC1)Cc1cccnc1S2` (stereo not given): the inhibition is -5.2%.
As for `NC(=O)c1ccc(N2CCN(S(=O)(=O)c3ccccc3)CC2)c([N+](=O)[O-])c1`, the inhibition is 31.9% (active).

The values are drawn from PubChem BioAssay.
